Test [1] in a line: NCI Yeast Anticancer Drug Screen. Data for the mec2-1 strain (AID 157). As to conditions: S. cerevisiae mec2-1 strain, active compounds read high. An outline of the steps: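 Readout is yeast growth inhibition, normalised to vehicle-treated controls, in the mec2-1 strain exposed to compound.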
A short description of test [2]: NCI Yeast Anticancer Drug Screen. Data for the sgs1 mgt1 strain (AID 161).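 Also: 0% = growth of cultures given vehicle only.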 As to conditions: S. cerevisiae sgs1 mgt1 strain, active compounds read high. In outline:
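Compounds are added to genetically altered yeast, and growth is compared with cultures given vehicle alone to give percent inhibition.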

Test [3] is described as follows: NCI Yeast Anticancer Drug Screen. Data for the cln2 rad14 strain (AID 165).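 Also: 0% = growth equal to vehicle treated cultures.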 As to conditions: S. cerevisiae cln2 rad14 strain, active compounds read high. An outline of the steps: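 Relative to vehicle controls, growth inhibition of compound-treated cln2 rad14 yeast was recorded.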
Test [4] can be described thus: NCI Yeast Anticancer Drug Screen. Data for the bub3 strain (AID 167). As to conditions: S. cerevisiae bub3 mutant strain, active compounds read high. An outline of the steps: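 Growth of a checkpoint-deficient yeast mutant is measured after compound exposure. Values represent inhibition relative to vehicle.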
Test [5] can be described thus: NCI Yeast Anticancer Drug Screen. Data for the mlh1 rad18 strain (AID 175). As to conditions: S. cerevisiae mlh1 rad18 strain growth inhibition, active compounds read high. In outline: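 Test agents were incubated with a yeast strain of defined genotype (DNA damage repair defect). Inhibition of growth was derived by comparison with vehicle-exposed cultures.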
Test [6] is described as follows: NCI Yeast Anticancer Drug Screen. Data for the rad50 strain (AID 155).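 Also: 0% = growth of vehicle-only cultures of the same strain.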 The following applies: S. cerevisiae rad50 strain growth inhibition, active compounds read high. In outline: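 Compounds were tested on a yeast strain with an engineered DNA damage repair alteration; the reported value is growth inhibition normalised to vehicle treatment.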
[7] abbreviates: at 5.0 µM (retest, dose inferred, filed as 0.5).
Setting [8] is: at 50.0 µM (retest, dose inferred, filed as 5.0).

Eight compounds from PubChem BioAssay (NCI) can be followed below.

About 79,000 compounds went through this panel and 15% of them were active in at least one assay; those are over-represented in the sample as a whole. Values without a mark were called inactive. The source made the active and inactive calls. Rule as the data show it: active = growth inhibition above about 70%; inactive = the rest.

`Clc1c2ccccc2cc2cccnc12`: the growth inhibition in test [1] (setting [7]) is 7%; in test [1] (setting [8]) it was 26%; in test [1] (at 50.0 µM) it was 54.6%; in test [2] (setting [7]), 6%; in test [2] (setting [8]), 81% (active); in test [2] (at 50.0 µM), 48.8%. The growth inhibition in test [3] (setting [7]) is 3%; in test [3] (setting [8]), 40%; in test [3] (at 50.0 µM) it was 36%; in test [4] (setting [7]) it was 3%; in test [4] (setting [8]), 71% (active); in test [4] (at 50.0 µM), 76% (active). The growth inhibition is 17% in test [5] (setting [7]), 86% (active) in test [5] (setting [8]) and 67.2% in test [5] (at 50.0 µM).
`Cc1cc(C)n2nc(N)c(C#N)c2c1C#N`: the growth inhibition in test [1] (setting [7]) was 1%; in test [1] (setting [8]), 0%; in test [1] (at 50.0 µM), 7.85%; in test [2] (setting [7]) it was 2%; in test [2] (setting [8]), 8%; in test [2] (at 50.0 µM), 0.85%. Besides, the growth inhibition in test [3] (setting [7]) is -2%; in test [3] (setting [8]), 2%; in test [3] (at 50.0 µM) it was 11.7%; in test [4] (setting [7]) it was -1%; in test [4] (setting [8]) it was -3%; in test [4] (at 50.0 µM), 47.7%. The growth inhibition in test [5] (setting [7]) is -1%; in test [5] (setting [8]) it was 7%; in test [5] (at 50.0 µM), 62%.
Turning to `O=C1OC(=O)c2ccc([N+](=O)[O-])c3cccc1c23`, the growth inhibition is 0% in test [6] (setting [7]); 7% in test [6] (setting [8]); 70.4% (active) in test [6] (at 50.0 µM); 2% in test [1] (setting [7]); 9% in test [1] (setting [8]); 51.6% in test [1] (at 50.0 µM). Moreover, the growth inhibition in test [2] (setting [7]) was 2%; in test [2] (setting [8]) it was 2%; in test [2] (at 50.0 µM), 76.4% (active); in test [4] (setting [7]), 0%; in test [4] (setting [8]), 16%; in test [4] (at 50.0 µM) it was 74.2% (active). The growth inhibition in test [5] (setting [7]) is 0%; in test [5] (setting [8]) it was 13%; in test [5] (at 50.0 µM) it was 82.8% (active).
Regarding `COC1OC2=CCC3C(=O)NC(=O)C3C2[C@H](OCc2ccccc2)C1OCc1ccccc1` (stereo not given in full), the growth inhibition is 11% in test [6] (setting [7]); 99% (active) in test [6] (setting [8]); 98.4% (active) in test [6] (at 50.0 µM); 11% in test [2] (setting [7]); 99% (active) in test [2] (setting [8]); 98.8% (active) in test [2] (at 50.0 µM). Moreover, the growth inhibition in test [3] (setting [7]) is 0%; in test [3] (setting [8]) it was 99% (active); in test [3] (at 50.0 µM) it was 93.5% (active); in test [4] (setting [7]), 2%; in test [4] (setting [8]), 97% (active); in test [4] (at 50.0 µM), 98.8% (active). For the same compound, the growth inhibition is 4% in test [5] (setting [7]), 98% (active) in test [5] (setting [8]) and 98.9% (active) in test [5] (at 50.0 µM).
Regarding `O=C1OC(c2ccc(O)cc2)Sc2ccccc21` (stereo not given), the growth inhibition in test [6] (setting [7]) was 6%; in test [6] (setting [8]), 66%; in test [6] (at 50.0 µM), 81.1% (active); in test [1] (setting [7]) it was 38%; in test [1] (setting [8]), 83% (active); in test [1] (at 50.0 µM) it was 74.2% (active). Further, the growth inhibition was -43% in test [2] (setting [7]); 40% in test [2] (setting [8]); 49.8% in test [2] (at 50.0 µM); -1% in test [4] (setting [7]); 29% in test [4] (setting [8]); 3.9% in test [4] (at 50.0 µM). The growth inhibition in test [5] (setting [7]) was 8%; in test [5] (setting [8]), 56%; in test [5] (at 50.0 µM), 40%.
On to `Fc1ccc(NC(=S)SCc2ccccc2)cc1`, for which the growth inhibition in test [1] (setting [7]) was -2%; in test [1] (setting [8]), 18%; in test [1] (at 50.0 µM), 53.6%; in test [2] (setting [7]), 2%; in test [2] (setting [8]) it was 19%; in test [2] (at 50.0 µM) it was 76.8% (active). The growth inhibition in test [3] (setting [7]) is -7%; in test [3] (setting [8]), 1%; in test [3] (at 50.0 µM) it was 28.9%; in test [4] (setting [7]) it was -4%; in test [4] (setting [8]), 34%; in test [4] (at 50.0 µM), 45.5%. Besides, the growth inhibition in test [5] (setting [7]) is 0%; in test [5] (setting [8]), 15%; in test [5] (at 50.0 µM) it was 78.2% (active).
For `Nc1ncnc2c1c(-c1ccc(Cl)cc1)cn2-c1ccccc1`, the growth inhibition is 21% in test [6] (setting [7]); 62% in test [6] (setting [8]); 51.2% in test [6] (at 50.0 µM); 42% in test [2] (setting [7]); 82% (active) in test [2] (setting [8]); 85.2% (active) in test [2] (at 50.0 µM). Besides, the growth inhibition in test [3] (setting [7]) was 2%; in test [3] (setting [8]) it was 35%; in test [3] (at 50.0 µM), 45%; in test [4] (setting [7]), 13%; in test [4] (setting [8]) it was 65%; in test [4] (at 50.0 µM), 48.7%. Moreover, the values for the growth inhibition in test [5] (setting [7]), in test [5] (setting [8]) and in test [5] (at 50.0 µM) were 13%, 76% (active) and 26.7%, respectively.
Regarding `Cc1ccc(C2(c3ccc(F)cc3)OC(=O)c3ccccc32)c(O)c1` (stereo not given), the growth inhibition in test [6] (setting [7]) was 11%; in test [6] (setting [8]), 99% (active); in test [6] (at 50.0 µM), 86.2% (active); in test [2] (setting [7]), -14%; in test [2] (setting [8]), 99% (active); in test [2] (at 50.0 µM), 97% (active). Also, the growth inhibition was 3% in test [3] (setting [7]); 99% (active) in test [3] (setting [8]); 93.8% (active) in test [3] (at 50.0 µM); 11% in test [4] (setting [7]); 99% (active) in test [4] (setting [8]); 98.8% (active) in test [4] (at 50.0 µM). In addition, the results for the growth inhibition in test [5] (setting [7]), in test [5] (setting [8]) and in test [5] (at 50.0 µM) were 27%, 99% (active) and 96.3% (active), respectively.
